The values below come from the supplement of paper PMC7156485.

SMILES strings stand for the structures. Several values for one entry are separate records, joined by “and”; a condition that tells them apart may be missing. Equal entries are not always repeated.
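Also: TDF denotes transformed human dermal fibroblasts of mesenchymal origin.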

In one assay the test system is HCC1569. In words: cell number relative to DMSO (% of DMSO); higher = more cells (less growth inhibition / toxicity). The settings on record: concentration: 10 µM; 24 h. The procedure, abridged: (§1)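 H1.0 nuclear intensity or cell number is expressed as percent of the plate control, with the median of replicates taken. HCC1569 and TDF cells were treated with compounds at 10 µM for 24 h at 37 °C, in triplicate, then fixed and immunostained for H1.0 with DAPI as a nuclear stain. HCC1569 values were smoothed to correct for positional effects.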
`N#CC(=Cc1ccc(O)c(O)c1)C(=O)c1ccc(O)c(O)c1` [Tyrphostin AG 538]: the cell number was 80.4. On the same count and under the same terms, for `CN(C)CCN1C(=O)c2ccccc2N(C)c2ccccc21` [Dibenzepine] the value was 102; for `CCCCCCCCC=CCCCCCCCCCCCC(=O)O` [13(E)-Docosenoic acid], 104; for `CCCCCC(O)C=CC1C(O)CC(O)C1CC=CCCCC(=O)O` (centres undefined) [Prostaglandin F2a], 97.3.

`CCCn1cnc2c1c(=O)n(CCCCC(C)=O)c(=O)n2C` [Propentofylline]: the cell number stood at 104. In turn, `O=c1oc(Cl)c(Cl)c2ccccc12` [3,4-Dichloroisocoumarin] yielded a cell number of 103.

As to `O=C(NCCO)c1cccc(-c2cc(Nc3ccc(OC(F)(F)F)cc3)ncn2)c1`, the cell number is 91.1.

The subject of another assay is TDF. The assay is described as above. As to conditions: concentration: 10 µM; 24 h. The procedure, abridged:
as §1
In turn, `CSc1nc(-c2ccnc(NC(C)c3ccccc3)c2)c(-c2ccc(F)cc2)[nH]1` (centres undefined) [p38 MAP Kinase Inhibitor III] displayed a cell number of 107. On the same count and under the same terms, then `CC(C)NCC(O)COc1ccc(CCOCC2CC2)cc1.Cl` (centres undefined) [Betaxolol.HCl], with 98; and `O=C(O)CO.[NH2-].[NH2-].[Pt+2]` [Nedaplatin], with 92.6.

For `CCCc1c(OCCCCc2nn[nH]n2)ccc(C(C)=O)c1O`, the cell number was 101 and 110. `Cl.NC(CO)C(=O)NNCc1ccc(O)c(O)c1O` (centres undefined) [Benserazide hydrochloride] showed a cell number of 95.6. Same read-out and setting: then `CCCCCCCCC=CCCCCCCCCCCC(=O)O` [12(Z) Heneicosenoic acid], with 98.

`CC1(C)C(=O)N(CCN2CCC(C(=O)c3ccc(F)cc3)CC2)c2ccccc21.Cl` [LY-310,762 hydrochloride] showed a cell number of 94.5. Still for that read-out and setting: then `CN(C)CCCN1c2ccccc2Sc2ccc(Cl)cc21.Cl` [Chlorpromazine.HCl], with 99.7; and `O=C1Nc2ccc(Cl)cc2C(C#CC2CC2)(C(F)(F)F)O1` (centres undefined) [Efavirenz], with 98.5. Molecule `N[C@H](CO)C(=O)O` [D-Serine] registered a cell number of 112. Same read-out and setting: for `NCC(O)c1ccc(O)c(O)c1.O=C(O)C(O)C(O)C(=O)O` (stereo not drawn) [L(-)-Norepinephrine bitartrate] the value was 106. In turn, `COc1ccc(S(=O)(=O)Nc2nc(-c3cccc([N+](=O)[O-])c3)cs2)cc1OC` yielded a cell number of 92.4. `CC(=O)OC1CCC2(C)C(C1)C(OC(C)=O)CC1C2CC2C3CN4CC(C)CCC4C(C)C3CCC21O` (centres undefined) [Diacetylkorseveriline] registered a cell number of 109. With `CN1CCN(c2nc3cc(C(F)(F)F)ccc3n3cccc23)CC1.O=C(O)C=CC(=O)O`, the cell number is 104. Same read-out and setting: for `CC(C)(ON=C(C(=O)NC1C(=O)N2C(C(=O)[O-])=C(C[n+]3ccccc3)CSC12)c1csc(N)n1)C(=O)O` (centres undefined) [Ceftazidime] the value was 103; for `CNC(=O)C1OC(n2cnc3c(NCc4ccc(N)cc4)ncnc32)C(O)C1O` (centres undefined), 98.3; for `C[N+](C)(C)CCC(=O)c1cccc2ccccc12.[I-]` [2-(alpha-Naphthoyl)ethyltrimethylammonium iodide], 81.5. Still for that read-out and setting: for `CN(C)CCC(c1ccc(Br)cc1)c1ccccn1.O=C(O)C=CC(=O)O` (racemic) the value was 98.7.

Molecule `COc1ccc(CN2CCN(C(c3ccc(F)cc3)c3ccc(F)cc3)CC2)c(OC)c1OC` [Lomerizine] had a cell number of 98.8. On the same count and under the same terms, for `Nc1c2c(nc3ccccc13)CCCC2O.O=C(O)C=CC(=O)O` (centres undefined) [Hydroxytacrine] the value was 101; for `CCC1OC(=O)C(C)C(OC2CC(C)(OC)C(O)C(C)O2)C(C)C(OC2OC(C)CC(N(C)C)C2O)C(C)(OC)CC(C)C(=O)C(C)C(O)C1(C)O` (centres undefined) [Clarithromycin], 93. On the same count and under the same terms, then `CC(C)=CCCC(C)=CCCC(C)=CCSc1ccccc1C(=O)O` [Farnesylthiosalicylic acid], with 99.9.

Turning to `COc1ccc2c(c1)CC[C@@H]1[C@@H]2CC[C@]2(C)[C@@H](NCCCCCCN3C(=O)C=CC3=O)CC[C@@H]12.O`, the cell number was 109.

For the molecule `C#CCN(C)Cc1ccccc1.Cl` [Pargyline hydrochloride], the cell number worked out at 105. In turn, `CC1(COc2ccc(CC3SC(=O)NC3=O)cc2)CCCCC1` (centres undefined) [Ciglitizone] showed a cell number of 105. `CC(C)C[C@H](NC(=O)C(O)[C@H](N)Cc1ccc([N+](=O)[O-])cc1)C(=O)O.Cl` (some centres undefined) had a cell number of 104.

In the case of `CC(=O)SCC(Cc1ccccc1)C(=O)NCC(=O)OCc1ccccc1` (centres undefined) [Racecadotril], the cell number is 117.
